Hit rate of the full screen: of about 11,000 compounds, about 310 (2.8%) were called active. Cut-off read from the data, not from the text of the source: active = activity change below about -85%; inactive = the rest. The full list was thinned out, with actives kept by preference.
These compounds were tested on intestinal alkaline phosphatase [Mus musculus] (assay: mouse intestinal phosphatase enzyme activation – biochemical, luminescence, single concentration, confirmation (AID 434970)). Conditions: purified mouse IAP, CDP-Star luminescence, 30 min, at 10 µM; activation factor: measured here: IAP activation factor, stronger effect = higher value; activity change, negative = activation: stronger effect = lower value.

Row | SMILES | activation factor | activity change, negative = activation
1 | C#CCOCCOCCOCCNc1nc(N2CCN(C(=O)CCCCCCCCCCNC(=O)[C@@H](CCC(=O)O)n3cc(CCCCCN)nn3)CC2)nc(N2CCN(C(=O)CCCCCCCCCCNC(=O)[C@H]([C@@H](C)CC)n3cc(CCCCCN)nn3)CC2)n1 | 2.75 | -176% (active)
2 | COc1ccc(NC(=S)NCC2CCCO2)c(OC)c1 (stereo not drawn) | 0.95 | 4.95% (inactive)
3 | O=C(O)CS(=O)(=O)c1ccc(Oc2ccc(S(=O)(=O)CC(=O)O)cc2)cc1 | 1.1 | -10.4% (inactive)
4 | COc1ccc(NC(=O)N2CCCC2C(=O)Nc2ccc(C)c(Cl)c2)cc1 (stereo not drawn) | 1.12 | -12.4% (inactive)
5 | COc1ccc(CC(NC(C)=O)C(=O)NC2CCN(C(=O)c3cnccn3)CC2)cc1 (stereo not drawn) | 0.93 | 7% (inactive)
6 | COc1ccc(C(CCN2CCOCC2)c2c(OC)cc(OC)c3c(-c4ccccc4)cc(=O)oc23)cc1 (stereo not drawn) | 1.07 | -7.05% (inactive)
7 | CCOC(=O)C1=CN(Cc2ccco2)S(=O)(=O)NC1c1cccc(OC)c1 (stereo not drawn) | 0.986 | 1.35% (inactive)
8 | O=C(Nc1ccc(Cl)cc1)Nc1cc(S(=O)(=O)N2CCOCC2)ccc1N1CCCC1 | 2.15 | -116% (active)
9 | Cc1ccc(C(C)NC(=S)NCc2ccc(F)cc2)c(C)c1 (stereo not drawn) | 1.39 | -38.5% (inactive)
10 | COC(=O)c1ccccc1NC(=O)CCS(=O)(=O)c1ccc(Br)s1 | 1.05 | -5% (inactive)
11 | CC(=O)c1sc(Nc2nc(C)cc(C)n2)nc1C | 0.928 | 7.2% (inactive)
12 | O=C(Nc1ccccc1)Nc1ccc2c(c1)CCC2 | 1.95 | -94.8% (active)
13 | O=C(Nc1cccnc1)Nc1cc(Cl)cc(Cl)c1 | 1.69 | -68.7% (inactive)
14 | Cc1cc(C)nc(N2CCC(C(=O)NCc3cccc(C(F)(F)F)c3)CC2)n1 | 0.95 | 5.1% (inactive)
15 | COCCCNC(=O)CCSc1ccc(Cl)cc1 | 0.897 | 10.3% (inactive)
16 | COC(=O)c1ccc(S(=O)(=O)N2CCCCCC2)cc1 | 0.874 | 12.6% (inactive)
17 | Cc1ccc2[nH]c3c(NCc4ccccc4)ncnc3c2c1 | 2.49 | -149% (active)
18 | COc1ccccc1[C@H]1C(c2cccc(Cl)c2)=NN(c2ccccc2)[C@@H]1CO | 1.54 | -54.1% (inactive)
19 | CCCCOC(=O)C1=C(C)NC2=C(C(=O)CCC2)C1c1cc(OC)ccc1OC (stereo not drawn) | 1.09 | -9.15% (inactive)
20 | O=C(Nc1cccc(C(F)(F)F)c1)NC1CCN(S(=O)(=O)c2ccc(F)cc2)CC1 | 1.81 | -81.5% (inactive)
21 | CCOc1ccc(N2CC(C(=O)NCCCN3CCOCC3)CC2=O)cc1 (stereo not drawn) | 0.917 | 8.3% (inactive)
22 | CCOC(=O)c1sc(NC(=O)Nc2cccc(Cl)c2)cc1C | 1.83 | -82.6% (inactive)
23 | Cc1ccc(SCCCn2cnc3ccccc3c2=O)cc1 | 0.958 | 4.25% (inactive)
24 | Cc1cc(C)c2c(-n3cccc3)c(C(=O)NNS(=O)(=O)c3ccc(Br)cc3)sc2n1 | 0.865 | 13.5% (inactive)
25 | S=C(NCc1ccc(Cl)cc1Cl)Nc1ccccc1 | 1.41 | -41% (inactive)
26 | O=C(NCC1CCN(Cc2cccc(Cl)c2)CC1)Nc1ccccc1Cl | 2.17 | -118% (active)
27 | O=C(Nc1ccc(F)cc1)Nc1cccc(Br)c1 | 1.74 | -73.8% (inactive)

Row | SMILES | activation factor | activity change, negative = activation
28 | COc1ccccc1C(=O)N1CCN=C1c1ccccc1 | 0.974 | 2.55% (inactive)
29 | CCCc1cc(=O)oc2cc3occ(C)c3cc12 | 0.917 | 8.35% (inactive)
30 | O=C(Nc1ccccc1)Nc1ccc(-n2ccc(C(F)(F)F)n2)cc1 | 1.6 | -60% (inactive)
31 | CCOC(=O)c1ccc(NC(=O)NCCc2ccccc2OC)cc1 | 2.01 | -101% (active)
32 | C[C@@H]1CN([C@H](C)CO)C(=O)c2cc(NC(=O)Nc3ccc(F)cc3)ccc2O[C@H]1CN(C)C(=O)Nc1ccc(C(F)(F)F)cc1 | 1.57 | -57.4% (inactive)
33 | CC[C@]12c3[nH]c4cc(-c5ccco5)ccc4c3CCN1C(=O)[C@@H](CC(=O)NCC13CC4CC(CC(C4)C1)C3)C[C@@H]2C(=O)N1CCN(C(=O)C2CC2)CC1 | 0.989 | 1.05% (inactive)
34 | CCOc1ccc(-n2cc(C(=O)Nc3cccc(Cl)c3)c3cc(OC)c(OC)cc3c2=O)cc1 | 1.1 | -10.2% (inactive)
35 | Cc1cccc(C2=NN(c3ccccc3)[C@H](CO)[C@H]2c2ccc(F)cc2)c1 | 1.73 | -72.7% (inactive)
36 | O=C(Nc1c(-c2ccccc2)nc2sccn12)c1ccccc1 | 0.907 | 9.25% (inactive)
37 | Fc1ccc(OCc2nn3cnnc3s2)cc1 | 0.923 | 7.75% (inactive)
38 | O=C(NCCc1ccncc1)Nc1ccc(Cl)cc1 | 1.09 | -8.6% (inactive)
39 | CCN(CC)S(=O)(=O)c1cccc(C(=O)Nc2cccc(C)c2)c1 | 0.938 | 6.2% (inactive)
40 | O=C(c1ccc(Cn2c(=O)[nH]c3ccccc3c2=O)cc1)N1CCN(c2ccc(F)cc2)CC1 | 1 | 0.05% (inactive)
41 | Cc1oc(-c2ccc3c(c2)OCCO3)cc1C(=O)NC(CCC(=O)O)C(=O)O (stereo not drawn) | 0.95 | 5.05% (inactive)
42 | COc1ccc(CN(CC(O)COCc2ccccc2)S(=O)(=O)c2ccccc2Br)cc1OC (stereo not drawn) | 1.04 | -3.55% (inactive)
43 | CCCCN1CCc2c([nH]c3c(C)cccc23)C1=O | 1.06 | -6.35% (inactive)
44 | CCOC(=O)C1(CC)NC(c2ccco2)C2C(=O)N(c3ccc(C)cc3)C(=O)C21 (stereo not drawn) | 1.05 | -4.65% (inactive)
45 | COc1ccc(CN2C3CCCC2CC(NC(=O)Nc2cccc(C)c2)C3)cc1 (stereo not drawn) | 10.5 | -954% (active)
46 | O=C(COC(=O)c1cccnc1SCC(=O)NCc1ccccc1)NCc1ccccc1 | 0.985 | 1.5% (inactive)
47 | CCn1c(CNc2nc3ccccc3n2C(C)C)nc2ccccc21 | 1.97 | -97.3% (active)
48 | C[C@H](CO)N1C[C@H](C)[C@@H](CN(C)S(C)(=O)=O)Oc2ccc(NC(=O)Nc3ccc(C(F)(F)F)cc3)cc2C1=O | 1.83 | -83.2% (inactive)
49 | O=C1CC(N2CCN(c3ccccc3F)CC2)C(=O)N1c1ccc2c(c1)OCCO2 (stereo not drawn) | 0.964 | 3.6% (inactive)
50 | Cc1cccc(NC(=O)CC2NC3CCCCC3NC2=O)c1 (stereo not drawn) | 0.974 | 2.55% (inactive)
51 | Cc1oc(-c2cccs2)nc1CSCC(=O)NC1CC1 | 0.893 | 10.8% (inactive)
52 | CC(C)(C)N(NC(=O)Nc1ccc(Cl)c(Cl)c1)C(=O)c1ccccc1 | 3.95 | -295% (active)
53 | CCCc1cc(=O)[nH]c(SCC(=O)N(C)CC(=O)Nc2ccccc2CC)n1 | 0.825 | 17.6% (inactive)
54 | Cc1cc(C)cc(NC(=O)NCC2CCN(Cc3cc(C)ccc3C)CC2)c1 | 2.32 | -132% (active)

Row | SMILES | activation factor | activity change, negative = activation
55 | Cc1cc(C)cc(NC(=O)CCc2nc3ccccc3[nH]2)c1 | 1.04 | -3.9% (inactive)
56 | COc1ccc(N2CCN(C(=O)Nc3cccc(C(F)(F)F)c3)CC2)cc1 | 1.14 | -14.2% (inactive)
57 | C[C@H](CO)N1C[C@H](C)[C@@H](CN(C)C(=O)Nc2ccc(C(F)(F)F)cc2)Oc2ccc(NC(=O)NC3CCCCC3)cc2C1=O | 1.76 | -76.3% (inactive)
58 | CC1CCN(C(c2cccs2)c2nnnn2Cc2ccccc2)CC1 (stereo not drawn) | 0.984 | 1.65% (inactive)
59 | COc1cc(OC)cc(C(=O)Nc2c(F)cccc2F)c1 | 1.02 | -1.9% (inactive)
60 | Cc1cc(C)cc(C(=O)N(NC(=O)Nc2ccc(Cl)cc2)C(C)(C)C)c1 | 4.22 | -322% (active)
61 | COc1ccc(CC(=O)N[C@@H]2c3ccccc3CC[C@@H]2OCc2ccccc2)cc1 | 1.19 | -18.9% (inactive)
62 | NC(=O)C1CCN(CC(=O)Nc2ccccn2)CC1 | 0.922 | 7.8% (inactive)
63 | Cc1cc(NC(=O)Nc2cc(C)nn2-c2ccccc2)n(-c2ccccc2)n1 | 0.992 | 0.75% (inactive)
64 | O=C(Nc1ccc(Cl)cc1F)c1cc(S(=O)(=O)N2CCCCC2)ccc1F | 1.11 | -11.5% (inactive)
65 | CCOc1ccc(NC(=O)Nc2ccc3c(c2)N(C)C(=O)CS3)cc1 | 1.29 | -29.2% (inactive)
66 | COc1ccc(OC)c(S(=O)(=O)N2CCC(C(=O)Nc3cccc(C(F)(F)F)c3)CC2)c1 | 1.61 | -60.9% (inactive)
67 | Cc1nn(Cc2ccc(Cl)c(Cl)c2)c(C)c1NC(=O)c1cn(-c2ccccc2)nc1-c1ccccc1 | 2.62 | -162% (active)
68 | CCOc1ccccc1C1N(c2ccc(F)cc2)C(=O)C2CCCN21 (stereo not drawn) | 0.988 | 1.2% (inactive)
69 | CCOP(=O)(OCC)C(NC(=O)Nc1ccc(Cl)cc1)c1ccccc1 (stereo not drawn) | 1.56 | -56.5% (inactive)
70 | CC(C)=CCC/C(C)=C/CNC(=O)C[C@H]1C[C@H](C(=O)N(C(C)C)C(C)C)[C@@]2(C)c3[nH]c4cc(-c5ccco5)ccc4c3CCN2C1=O | 1.39 | -39.4% (inactive)
71 | COc1cccc(NC(=O)CCN2CCN(c3ccccc3F)CC2)c1 | 1.09 | -8.65% (inactive)
72 | CC(=O)N1CCN(c2ccc(NCc3ccc(C)cc3)cc2)CC1 | 1.09 | -9.45% (inactive)
73 | COc1cc(NC(=O)c2ccccc2)cc(OC)c1 | 0.99 | 0.95% (inactive)
74 | COc1ccc(NC(=O)NCc2ccncc2)cc1 | 1.01 | -0.85% (inactive)
75 | CC(C)(C)c1ccc(OC(=O)c2cccnc2)cc1 | 1.01 | -0.6% (inactive)
76 | O=C(Nc1ccc(Cl)c(Cl)c1)Nc1cc(C(=O)N2CCOCC2)ccc1N1CCCCC1 | 2.67 | -167% (active)
77 | CCOc1ccc(CN2CCC(n3nccc3NC(=O)CCCc3ccccc3)CC2)cc1 | 1.83 | -83% (inactive)
78 | O=C(NCCc1ccc(Cl)cc1)c1cccnc1 | 0.957 | 4.3% (inactive)
79 | COc1ccc(NC(=O)C2CCN(c3nc(C)cc(C)n3)CC2)cc1 | 0.96 | 4.05% (inactive)

From PubChem BioAssay AID434970 (Sanford-Burnham Center for Chemical Genomics, 2010)
